Source: PubChem BioAssay (several laboratories)
SSB-PriA inh – inhibitors of Klebsiella pneumoniae PriA binding to SSB C-terminal tail, primary screen, biochemical, AlphaScreen | 430,000 compounds, 0.6% hits | PriA–SSB C-terminal tail interaction (Klebsiella pneumoniae) | AlphaScreen SSBct-PriA binding, biotinylated peptide | AID 1272365, 2023 | inhibition, % at 33 µM; in the data active = inhibition mostly above about 37%, no sharp cut-off; inactive = mostly below about 20%;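 also: plate controls were negative control peptide for no effect and reference peptide for full effect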
Anthrax LF prot – Bacillus anthracis LF protease inhibitors, primary screen, biochemical, multiplex microsphere, MLPCN library; 360,000 compounds, 0.12% hits; Lethal factor (Bacillus anthracis), P15917; multiplex microsphere protease cleavage assay; inhibition, % at 10 µM; AID 588501, 2011; also: plate controls were buffer without enzyme for full effect and enzyme alone for no effect
Target sequence (P15917 whole entry, looked up): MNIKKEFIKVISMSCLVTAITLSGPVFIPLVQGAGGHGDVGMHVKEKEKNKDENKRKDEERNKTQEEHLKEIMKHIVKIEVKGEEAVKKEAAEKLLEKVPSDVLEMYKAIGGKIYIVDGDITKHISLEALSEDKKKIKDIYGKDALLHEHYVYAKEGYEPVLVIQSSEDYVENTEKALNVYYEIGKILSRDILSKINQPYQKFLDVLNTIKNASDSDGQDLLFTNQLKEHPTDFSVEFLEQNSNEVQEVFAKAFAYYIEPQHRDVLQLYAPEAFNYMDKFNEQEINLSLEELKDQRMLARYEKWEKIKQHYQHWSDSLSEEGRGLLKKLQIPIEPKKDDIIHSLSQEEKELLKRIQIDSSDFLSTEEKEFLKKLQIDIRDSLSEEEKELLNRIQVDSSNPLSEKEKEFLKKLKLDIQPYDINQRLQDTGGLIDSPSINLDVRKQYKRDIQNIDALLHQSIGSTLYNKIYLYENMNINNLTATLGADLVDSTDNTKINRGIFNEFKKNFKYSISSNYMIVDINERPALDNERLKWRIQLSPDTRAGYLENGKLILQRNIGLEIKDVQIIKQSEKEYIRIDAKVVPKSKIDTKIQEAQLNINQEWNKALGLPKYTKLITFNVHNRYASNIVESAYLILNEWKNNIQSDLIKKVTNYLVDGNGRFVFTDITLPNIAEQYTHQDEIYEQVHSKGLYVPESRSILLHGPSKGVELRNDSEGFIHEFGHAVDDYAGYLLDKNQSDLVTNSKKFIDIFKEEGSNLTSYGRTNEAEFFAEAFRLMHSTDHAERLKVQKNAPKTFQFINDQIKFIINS
BoNT-F LC inh – BoNT/F light chain protease inhibitors, primary screen, biochemical, flow cytometry, MLPCN library; Botulinum neurotoxin type F light chain protease (Clostridium botulinum); Multiplex microsphere protease cleavage assay; inhibition, % at 10 µM; 360,000 compounds, 0.22% hits; in the data active = inhibition above about 35%, passing the limit was not always enough; inconclusive = no clear call, values can overlap the other calls; also: plate controls were buffer without enzyme for full effect and enzyme alone for no effect
BoNT-A LC inh2 – BoNT/A light chain protease inhibitors, primary screen, biochemical, flow cytometry, MLPCN library; multiplex microsphere protease substrate cleavage; inhibition, % at 10 µM; 360,000 compounds, 0.17% hits; also: plate controls were buffer without enzyme for full effect and enzyme alone for no effect
Autofluor counter – counter-screen for toxin protease inhibitors: compound fluorescence; 360,000 compounds, 3.1% hits; fluorescence intensity (test concentration not listed); compound autofluorescence counterscreen, microsphere flow cytometry; stronger effect = higher value; in the data active = fluorescence intensity above about 16000; inconclusive = no clear call, values can overlap the other calls
* hit, by the source's call; i = inactive; ? = inconclusive; . = no result shown; ! = not confirmed by another sample. The list is not random: actives were taken first. Their share in the collection is about 3.1%. Rule as the data show it, unless noted: active = inhibition above about 30%; inconclusive = no clear call, values can overlap the other calls; inactive = below that.

SMILES	SSB-PriA inh	Anthrax LF prot	BoNT-F LC inh	BoNT-A LC inh2	Autofluor counter
COc1ccc(Oc2c(C(F)(F)F)oc3c4c(ccc3c2=O)OCN(CC2CCCO2)C4)cc1 (stereo unspecified)	-36	.	.	.	.
O=C(Cn1nc(C(F)(F)F)c2c1CCC2)N1CCN(c2ccccc2)CC1	-19	-2	-1	-2	23434*
Cc1ccc(Cl)c(OC(=O)c2ccc(N3CCOCC3)c([N+](=O)[O-])c2)c1	45*	2	-3	0	2008
COc1ccc2c(=O)c3c(=O)n(Cc4ccccc4)c(C(C)C)nc3oc2c1	-9	?	-20	-5	3502
O=C(Nc1ccc(Br)cc1)N1CCCCC1	2	-1	3	0	3734
O=C(c1ccccc1C(F)(F)F)N1CCN(C(=O)c2cnn3ccccc23)CC1	1	.	.	.	.
CC(C)COC(=O)c1cc(-c2ccc(/C=N/n3cnnc3)o2)ccc1Cl	.	-2	0	1	22229*
CN(c1ccc(C(=O)NCc2cccnc2)cc1)S(=O)(=O)c1ccc(Cl)cc1	9	-2	-1	0	5856
Cc1cc(C)n2nc(NCc3ccccc3)nc2n1	-14	0	-3	?	20633*
CCOC(=O)C1=C(C)OC(N)=C(C#N)C1c1cccs1 (stereo unspecified)	2	-3	-7	-1	4194
Cc1ccc(C(=O)CN(C(=O)c2ccc(Cl)c(Cl)c2)N2C(=O)C3CCCCC3C2=O)cc1 (stereo unspecified)	-1	-2	0	0	10644
Cc1c(CCO)c(=O)n(C)n1C(=O)c1ccc(F)cc1	-11	-2	4	0	5409
O=C(NC1CCCCCC1)C1C2C=CC3(CN(Cc4cccnc4)C(=O)C13)O2 (stereo unspecified)	-13	-5	2	0	6194
O=C(CCCc1cccs1)NCCc1c[nH]c2ccccc12	46*	-9	-14	-4	3748
CCOC(=O)c1cc2c(C)n(-c3ccc(C)cc3)c(C)c2ccc1=O	6	-2	-2	1	22981*
O=C(Cn1c(=O)nc(-c2ccccc2)c2cc(Cl)ccc21)Nc1ccc(Br)cc1	-9	.	.	.	.
O=C(NCC1CCN(C(=O)c2ccoc2)CC1)c1cncc(Br)c1	-4	.	.	.	.
CCCCN1CNC(=S)N(c2cc(C)ccc2C)C1	-2	0	-2	0	21773*
COc1ccc(OCC(O)CNC(=O)c2ccc(OC)cc2)cc1 (stereo unspecified)	5	-2	-1	0	2605
COc1ccc(N=Nc2cc(C)ccc2O)cc1	77*	1	1	0	5347
CC(C)N=Cc1c(O)[nH]c2ccccc12	-2	-2	-4	-2	21450*
Cc1ccc(S(=O)(=O)C2(C(=O)N3CCCCCC3)CC2)cc1	1	-4	-4	?	16721*
O=C(CNC(=O)C1CCCCC1)NCCCO	14	-6	-26	-4	12861
CN(Cc1nc2ccccc2n1C)c1ccccc1	-8	.	.	.	.
CCn1nc(C(=O)Nc2cccc(C)n2)cc1C	-5	.	.	.	.
SMILES	SSB-PriA inh	Anthrax LF prot	BoNT-F LC inh	BoNT-A LC inh2	Autofluor counter
COc1ccccc1N(CC(=O)NN=C(C)c1ccccc1O)S(=O)(=O)c1ccc(C)cc1	-1	.	.	.	.
O=C(CCn1cncn1)Nc1ccc(Br)cc1	0	.	.	.	.
CC(=O)N1CCCc2ccc(NC(=O)C(=O)NCc3ccccc3)cc21	-14	.	.	.	.
CN(C)C[C@H]1CSCCCN1C(=O)c1ccc(S(=O)(=O)N(C)C)cc1	-16	.	.	.	.
O=c1c2c3c(sc2nc(SCc2nc4ccccc4[nH]2)n1Cc1ccco1)CCC3	-6	.	.	.	.
Cn1c(=O)oc2cc(S(=O)(=O)NCCC(=O)N3CCN(c4ccccc4)CC3)ccc21	2	-3	7	-1	5820
COc1ccccc1NC(=O)CSc1nccc(=O)[nH]1	-3	0	-5	?	21630*
COc1ccc(Cl)cc1S(=O)(=O)N1CC(S(=O)(=O)C2CCCCC2)C1	-17	.	.	.	.
COc1ccc(-c2nc3c(s2)CN(S(C)(=O)=O)CC3)cc1OC	17	-7	19	-1	3997
COc1ccc(OC)c(/C=N/NC(=O)CCc2c(C)n[nH]c2C)c1	i	12	40*	6	3807
Cc1ccc2c(c1)C1CN(C)CCC1N2C(=O)Nc1cccc(C(F)(F)F)c1 (stereo unspecified)	-22	0	7	0	3147
Cc1ccc(S(=O)(=O)NCCCCCC(=O)N(C)C)cc1	-14	-3	2	1	19200*
COc1ccc(C2CC(C(F)(F)F)n3nc(C(=O)NCCN4CCOCC4)cc3N2)cc1 (stereo unspecified)	1	-2	-4	-1	17087*
CCNC(=S)NN=Cc1cccc(C)c1	-2	.	.	.	.
O=C(COc1ccc(Cl)cc1Cl)N1CCN(Cc2nc(-c3ccco3)cs2)CC1	35*!	.	.	.	.
Cc1ccccc1OCCOc1cccc(C=NNC(=O)Cc2nnc(N)s2)c1	-3	.	.	.	.
Cc1ccc2c(c1)N(CCC(=O)N1CCC3(CC1)OCCO3)C(=O)CO2	-8	-1	0	0	22602*
Cc1cc(NC(=O)C(=O)NCCCN2CCCC2=O)no1	1	.	.	.	.
O=C(O)c1cncc(-n2cccc2)c1	2	.	.	.	.
O=C(Nc1ccc(S(=O)(=O)Nc2ncccn2)cc1)c1ccc(Br)s1	-15	-2	-5	-2	16878*
COc1ccc(C(=O)N2CCN(c3nnnn3-c3ccccc3)CC2)cc1OC	-1	-1	-1	0	23177*
C=CCOC(=O)C1C(C)=Nc2c(c(=O)n(C)c(=O)n2C)[C@H]1c1ccncc1 (stereo partly specified)	-8	.	.	.	.
Cc1ccccc1C1CCN(C(=O)c2cc(-c3ccc4c(c3)OCO4)n[nH]2)CCS1 (stereo unspecified)	-8	.	.	.	.
CCN(CC)c1ccc(/C=C(\C#N)C(=O)c2ccc(Br)cc2)cc1	-60	46*	61*	49*	97679*
COc1cc(-c2c(C#N)c(N)nc3c2CCCC3)cc(OC)c1OC	-2	-1	5	3	7913
SMILES	SSB-PriA inh	Anthrax LF prot	BoNT-F LC inh	BoNT-A LC inh2	Autofluor counter
CC(OC(=O)CN(C)S(=O)(=O)c1ccc(Cl)cc1)C(=O)Nc1ncc(Cl)cc1Cl (stereo unspecified)	-12	-1	-2	0	23244*
CCC(C)(C)n1nnnc1C(C(C)C)N(CCN1CCOCC1)Cc1cc2cccc(C)c2[nH]c1=O (stereo unspecified)	-3	0	3	4	21802*
COC(=O)C1CCN(c2c([N+](=O)[O-])cc(C(F)(F)F)cc2[N+](=O)[O-])CC1	59*	-1	3	0	2443
COCCNC(=O)C1CN(c2ncnc3c2nnn3C)C1	2	.	.	.	.
O=C(c1ccc(S(=O)(=O)N2CCOCC2)cc1)N1CCN(c2cccc(Cl)c2)CC1	-10	-5	-4	-3	24247*
O=c1c2cc(N3CCOCC3)ccc2[nH]c(=S)n1Cc1ccccc1	3	.	.	.	.
